Experimental data as given in PubChem BioAssay (NCATS).
Results filed as inconclusive are left out. Calls of active or inactive are those of the source. Unless noted, calls come from the whole dose curve.

Key:
[1] = target: Estrogen receptor (Homo sapiens) (UniProt P03372); test: qHTS assay for small molecule antagonists of estrogen receptor alpha signaling (AID 588513; active = well fitted curve in the direction sought with a large enough effect in the signal ratio, with a control signal flat, not every such curve was filed as active; the % refers to the signal ratio; note: % is set by controls: 0 for no effect and ±100 for the full control effect)
How it was run: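 ER-alpha-UAS-bla GripTite HEK 293 cells in 2% charcoal/dextran-treated FBS medium; compounds titrated (1:2, duplicate), then stimulated with 0.5 nM 17-beta-estradiol for 18 h at 37C. CCF4 beta-lactamase fluorescence; Hill-fit IC50 and efficacy.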

[2] = target: Estrogen receptor (Homo sapiens) (UniProt P03372); test: qHTS assay for small molecule agonists of estrogen receptor alpha signaling (AID 588514);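 note: 0% = vehicle only and 100% = reference agonist; nearly all actives have a fitted effect of over 70% in size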
How it was run: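 Fluorescence from CCF4 cleavage reports ER-alpha-driven beta-lactamase expression in HEK 293 cells treated 18 hrs at 37 C. Data normalized to 17-beta-estradiol (20 nM) and DMSO, fitted to Hill equation.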

[3] = qHTS assay for small molecule antagonists of peroxisome proliferator-activated receptor delta signaling (AID 588535); settings: HEK293T PPARd-UAS-bla, beta-lactamase FRET ratio, 18 h; 460 nm channel;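 note: cells co-treated with a PPAR-delta agonist as stimulator during compound exposure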
How it was run: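 Antagonist-mode qHTS using GeneBLAzer PPAR-delta-UAS-bla HEK293T cells; compound exposure 18 hrs at 37 C over a titration. Ratiometric CCF4 fluorescence at 460/530 nm; concentration-response points fitted to the Hill equation.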

[4] = target: Vitamin D3 receptor (Homo sapiens) (UniProt P11473); test: qHTS assay for small molecule antagonists of vitamin D receptor signaling (AID 588541);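 note: receptor activated by calcitriol during compound treatment; series mostly up to about 77 µM; % is set by controls: 0 for no effect and ±100 for the full control effect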
How it was run: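 Antagonist-mode beta-lactamase reporter assay: HEK293T VDR-UAS-bla cells were exposed to titrated compound alongside 1-alpha,25-dihydroxyvitamin D3 at 3 nM final for 16 h. Values were normalized to the 50 nM agonist control and DMSO basal, with IC50 and efficacy from Hill equation fits.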

[5] = target: Vitamin D3 receptor (Homo sapiens) (UniProt P11473); test: qHTS assay for small molecule agonists of vitamin D receptor signaling (AID 588543);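 note: 0% = DMSO basal and 100% = reference agonist control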
How it was run: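 VDR-UAS-bla HEK293T cells, 2000/well, 2% charcoal-stripped FBS; compound titration 16 h at 37 C; CCF4 beta-lactamase ratio read. Normalized to 50 nM 1-alpha,25-dihydroxyvitamin D3 (100%) and DMSO; Hill fit gives EC50, efficacy.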

[6] = qHTS assay for small molecule agonists of retinoid X receptor alpha signaling (AID 588544); settings: HEK293T RXRa-UAS-bla, beta-lactamase reporter, 18 h; 530 nm emission;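 for activation: 0% = DMSO basal wells and 100% = reference agonist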
[7] = target: Retinoic acid receptor RXR-alpha (Homo sapiens) (UniProt P19793); test: as above
[8] = target: Thyroid hormone receptor beta (Homo sapiens) (UniProt P10828); test: qHTS assay for small molecule agonists of thyroid hormone receptor beta signaling (AID 588545);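 note: 0% = DMSO only and 100% = 10 nM T3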
How it was run: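 Stimulation of a TR-driven beta-lactamase reporter was quantified in GripTite HEK 293 cells. Compound series ran for 18 hrs; curves were normalized to T3 and DMSO controls and fitted to yield EC50.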

[9] = qHTS assay for small molecule antagonists of retinoid X receptor alpha signaling (AID 588546; active = well fitted inhibition curve with a large enough effect in the signal ratio, with a control signal flat, not every such curve was filed as active; the % refers to the signal ratio;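 note: cells stimulated with 9-cis-retinoic acid as agonist; % is set by controls: 0 for no effect and ±100 for the full control effect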); settings: HEK293T RXRa-UAS-bla, beta-lactamase ratio, antagonist mode; measured here: W530 green channel, cytotoxicity proxy
How it was run: (§1)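 Beta-lactamase reporter inhibition, read as CCF4 fluorescence ratio (ex 405, em 460/530 nm) after 2 h at RT. HEK293T UAS-bla cells, 2500/well, were stimulated with 9-cis-RA at 500 or 100 nM final alongside test compound for 18 h at 37 C.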

[10] = target: Retinoic acid receptor RXR-alpha (Homo sapiens) (UniProt P19793); test: as above; settings: HEK293T RXRa-UAS-bla, beta-lactamase ratio, antagonist mode
How it was run: as §1

[11] = target: Thyroid hormone receptor beta (Homo sapiens) (UniProt P10828); test: qHTS assay for small molecule antagonists of thyroid hormone receptor beta signaling (AID 588547; active = well fitted inhibition curve with a large enough effect in the signal ratio, with a control signal flat, not every such curve was filed as active; the % refers to the signal ratio;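 note: cells stimulated with 0.4 nM T3 agonist during compound exposure; series mostly up to about 77 µM; % is set by controls: 0 for no effect and ±100 for the full control effect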); settings: TR-UAS-bla HEK293, beta-lactamase ratio, antagonist mode, 18 h
How it was run: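 Inhibition of T3-driven (0.4nM final) beta-lactamase reporter activity was measured over 0.59 nM to 92 uM compound after 18 h at 37 C. The cells were GripTite HEK293 TR-UAS-bla in charcoal/dextran-stripped serum, with CCF4 ratio read-out and IC50 from Hill fits.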

[12] = qHTS assay for environmental chemicals that activate the Aryl hydrocarbon Receptor (AhR) signaling pathway (AID 651777; active = well fitted curve in the direction sought with a large enough effect; an effect the other way counts as inactive or inconclusive; note: % of control where 0% means no effect; nearly all actives have a fitted effect of over 15% in size); settings: 1A2-DRE human hepatoma cells, luciferase, 24 h; activation: stronger effect = higher value
How it was run: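 Human hepatoma 1A2-DRE cells, stably carrying a dioxin response element and CYP1A2 promoter driving luciferase, were exposed to compounds for 24 hr at 37 C and 5% CO2. Luciferase signal was then read after 30 min One-Glo at room temperature.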

[13] = target: Peroxisome proliferator-activated receptor alpha (Homo sapiens) (UniProt Q07869); test: qHTS assay for small molecule agonists of the peroxisome proliferator-activated receptor alpha (PPARalpha) signaling pathway (AID 651778; active = well fitted curve in the direction sought with a large enough effect; an effect the other way counts as inactive or inconclusive; note: % of control where 0% means no effect); settings: PathHunter PPARalpha complementation, chemiluminescence, 6 h; max response: stronger effect = higher value
How it was run: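 Chemiluminescence from complemented enzyme reported PPARalpha activation in cells after 6 hr of compound treatment at 37 C. The detection reagent was incubated for 60 min at room temperature, and compounds were scored as agonists.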

[14] = qHTS assay for small molecule agonists of the antioxidant response element (ARE) signaling pathway measured by Nrf2-dependant transcriptional activity (AID 720636; active = well fitted curve in the direction sought with a large enough effect in the repeat runs; an effect the other way counts as inactive or inconclusive; note: % of control where 0% means no effect)
How it was run: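 ARE-luc HepG2 cells carrying an Nrf2-responsive luciferase reporter were plated in medium with 1% dialyzed FBS, left 6 hr at 37 C to attach, then exposed to compound for 16 hr. Luciferase luminescence was read after ONE-Glo addition.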

[15] = qHTS assay for small molecule agonists of the antioxidant response element (ARE) signaling pathway measured by Nrf2-dependant transcriptional activity - cell viability counter screen (AID 720653; active = well fitted curve in the direction sought with a large enough effect in the repeat runs; an effect the other way counts as inactive or inconclusive; note: % is set by controls: 0 for no effect and ±100 for the full control effect); settings: ARE-bla HepG2 viability, CellTiter-Glo ATP luminescence, 16 h; max response: stronger effect = lower value
How it was run: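 Cytotoxicity counter screen: intracellular ATP quantified by CellTiter-Glo luminescence in the same ARE-bla HepG2 plates, after 16 h compound exposure and a 2 h beta-lactamase substrate step.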

[16] = qHTS assay for cell viability of HEK293 cells (AID 743288; active = well fitted curve in the direction sought with a large enough effect; an effect the other way counts as inactive or inconclusive; note: % is set by controls: 0 for no effect and ±100 for the full control effect; nearly all actives have a fitted effect of over 50% in size); settings: ATP luminescence (CellTiter-Glo), 18 h; max response: stronger effect = lower value
How it was run: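 Steps: plate 2,000 parental HEK293 cells per well; incubate ≥5 h, 37 C; add compounds in DMSO; incubate 18 h, 37 C; add CellTiter-Glo; wait 30 min at room temperature; read luminescence.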

[17] = qHTS assay for cell viability of the p53RE-bla HCT-116 cell line (AID 743292; active = well fitted curve in the direction sought with a large enough effect; an effect the other way counts as inactive or inconclusive; note: % is set by controls: 0 for no effect and ±100 for the full control effect; nearly all actives have a fitted effect of over 55% in size)
How it was run: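 CellSensor p53RE-bla HCT-116 cells, 4,000/well, preincubated 5 h at 37 C, then exposed to compounds in DMSO for 16 h at 37 C. Viability read as CellTiter-Glo luminescence (intracellular ATP) after 30 min at room temperature.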

[18] = target: Nuclear receptor subfamily 1 group I member 2 (Rattus norvegicus) (UniProt Q9R1A7); test: qHTS assay for small molecule activators of the rat pregnane X receptor (rPXR) signaling pathway (AID 651751; call rule not given here; note: 0% is about no effect); settings: rPXR reporter cells, luciferase (One-Glo), 24 h
[19] = qHTS assay for small molecule activators of the human pregnane X receptor (PXR) signaling pathway (AID 720659; call rule not given here; note: 0% is about no effect)
[20] = qHTS assay for small molecule activators of the p53 signaling pathway (AID 651743; active = well fitted activation curve with a large enough effect in the signal ratio, not every such curve was filed as active; the % refers to the signal ratio; note: series mostly up to about 92 µM; % of control where 0% means no effect); settings: HCT-116 p53RE-bla, beta-lactamase FRET ratio, 16 h; activation: stronger effect = higher value
How it was run: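 A beta-lactamase reporter under p53 response element control, stably carried by HCT-116 cells, reported pathway activation. Test compounds were applied for 16 hours at 37 C, and fluorescence was measured 2 hours after adding the B/G FRET substrate.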

Vitamin D3 receptor (Homo sapiens), sequence (P11473 whole entry, looked up): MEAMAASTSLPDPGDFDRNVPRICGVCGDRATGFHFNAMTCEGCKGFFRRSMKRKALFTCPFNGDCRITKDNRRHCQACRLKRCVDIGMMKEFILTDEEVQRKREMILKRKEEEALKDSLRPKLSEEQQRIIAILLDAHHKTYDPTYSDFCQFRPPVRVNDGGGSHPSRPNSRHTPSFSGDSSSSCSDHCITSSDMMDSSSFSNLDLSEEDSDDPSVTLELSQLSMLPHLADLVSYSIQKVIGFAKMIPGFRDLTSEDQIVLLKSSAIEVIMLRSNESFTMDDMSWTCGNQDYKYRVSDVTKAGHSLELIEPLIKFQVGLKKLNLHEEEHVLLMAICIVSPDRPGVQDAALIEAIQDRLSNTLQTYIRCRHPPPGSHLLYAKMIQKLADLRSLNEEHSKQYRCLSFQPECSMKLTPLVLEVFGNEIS
Peroxisome proliferator-activated receptor alpha (Homo sapiens), sequence (Q07869 whole entry, looked up): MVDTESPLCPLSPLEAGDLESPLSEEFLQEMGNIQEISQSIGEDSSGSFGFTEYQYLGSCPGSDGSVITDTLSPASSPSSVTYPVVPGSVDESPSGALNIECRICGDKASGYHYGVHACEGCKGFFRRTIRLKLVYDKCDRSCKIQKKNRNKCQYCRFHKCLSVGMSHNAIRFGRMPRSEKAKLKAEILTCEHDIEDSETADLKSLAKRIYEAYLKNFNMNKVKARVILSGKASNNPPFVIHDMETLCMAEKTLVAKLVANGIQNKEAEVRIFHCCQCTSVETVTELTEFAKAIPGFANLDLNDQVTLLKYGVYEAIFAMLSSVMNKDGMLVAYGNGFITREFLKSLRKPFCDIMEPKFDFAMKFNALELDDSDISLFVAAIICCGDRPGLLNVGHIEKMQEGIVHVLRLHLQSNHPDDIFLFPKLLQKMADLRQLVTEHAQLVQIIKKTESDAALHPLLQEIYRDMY
Estrogen receptor (Homo sapiens), sequence (P03372 whole entry, looked up): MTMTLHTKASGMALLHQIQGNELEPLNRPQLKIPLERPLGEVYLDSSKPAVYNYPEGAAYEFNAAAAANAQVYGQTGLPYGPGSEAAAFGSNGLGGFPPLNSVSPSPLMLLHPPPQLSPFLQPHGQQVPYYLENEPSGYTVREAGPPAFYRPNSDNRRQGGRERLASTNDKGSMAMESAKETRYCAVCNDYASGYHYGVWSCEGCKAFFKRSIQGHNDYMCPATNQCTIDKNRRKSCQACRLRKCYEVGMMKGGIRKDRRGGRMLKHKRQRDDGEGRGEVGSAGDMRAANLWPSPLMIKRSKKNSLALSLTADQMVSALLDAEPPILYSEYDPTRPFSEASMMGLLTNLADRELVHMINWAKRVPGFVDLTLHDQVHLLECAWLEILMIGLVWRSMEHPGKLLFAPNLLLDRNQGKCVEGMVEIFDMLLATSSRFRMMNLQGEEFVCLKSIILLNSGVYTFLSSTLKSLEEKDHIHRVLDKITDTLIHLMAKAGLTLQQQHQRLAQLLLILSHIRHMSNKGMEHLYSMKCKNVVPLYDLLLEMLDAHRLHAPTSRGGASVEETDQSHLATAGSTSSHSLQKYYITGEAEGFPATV
Retinoic acid receptor RXR-alpha (Homo sapiens), sequence (P19793 whole entry, looked up): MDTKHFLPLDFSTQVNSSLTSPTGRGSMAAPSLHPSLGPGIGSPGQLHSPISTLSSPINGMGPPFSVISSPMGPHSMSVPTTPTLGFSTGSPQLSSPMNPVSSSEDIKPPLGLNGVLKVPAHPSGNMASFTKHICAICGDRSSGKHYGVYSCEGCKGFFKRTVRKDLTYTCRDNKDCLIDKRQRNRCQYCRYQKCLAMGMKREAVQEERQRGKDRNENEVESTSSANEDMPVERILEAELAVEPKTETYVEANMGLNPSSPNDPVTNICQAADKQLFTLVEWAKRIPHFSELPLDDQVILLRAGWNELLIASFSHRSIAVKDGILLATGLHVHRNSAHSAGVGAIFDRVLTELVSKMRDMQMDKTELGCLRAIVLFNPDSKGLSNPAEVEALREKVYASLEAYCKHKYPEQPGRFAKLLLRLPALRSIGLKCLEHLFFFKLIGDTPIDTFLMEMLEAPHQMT
Thyroid hormone receptor beta (Homo sapiens), sequence (P10828 whole entry, looked up): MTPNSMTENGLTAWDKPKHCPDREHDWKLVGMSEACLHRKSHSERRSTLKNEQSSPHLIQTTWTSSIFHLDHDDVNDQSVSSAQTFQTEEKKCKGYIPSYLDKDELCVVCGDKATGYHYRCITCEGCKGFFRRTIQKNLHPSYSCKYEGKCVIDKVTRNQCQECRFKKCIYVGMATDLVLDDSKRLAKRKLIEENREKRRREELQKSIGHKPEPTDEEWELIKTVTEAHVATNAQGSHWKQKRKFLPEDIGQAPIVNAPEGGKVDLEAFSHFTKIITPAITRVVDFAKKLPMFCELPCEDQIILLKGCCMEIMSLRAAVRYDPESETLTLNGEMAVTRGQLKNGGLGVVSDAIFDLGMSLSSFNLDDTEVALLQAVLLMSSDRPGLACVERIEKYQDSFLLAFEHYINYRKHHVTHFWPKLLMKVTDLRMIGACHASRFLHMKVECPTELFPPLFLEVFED
Nuclear receptor subfamily 1 group I member 2 (Rattus norvegicus), sequence (Q9R1A7 whole entry, looked up): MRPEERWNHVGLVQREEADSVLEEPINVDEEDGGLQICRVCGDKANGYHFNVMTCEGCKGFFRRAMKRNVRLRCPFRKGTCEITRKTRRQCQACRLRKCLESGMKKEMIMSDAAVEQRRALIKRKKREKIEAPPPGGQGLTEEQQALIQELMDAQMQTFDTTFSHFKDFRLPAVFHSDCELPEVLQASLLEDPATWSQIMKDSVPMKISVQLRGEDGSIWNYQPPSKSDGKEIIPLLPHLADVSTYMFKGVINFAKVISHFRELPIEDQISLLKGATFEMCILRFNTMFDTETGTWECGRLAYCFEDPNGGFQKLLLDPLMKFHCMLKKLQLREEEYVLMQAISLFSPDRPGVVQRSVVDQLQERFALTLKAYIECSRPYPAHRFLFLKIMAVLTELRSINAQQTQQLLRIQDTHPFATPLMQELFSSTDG

Compound | Potency [1] | Potency [2] | max response [3] [%] | Potency [4] | outcome [5] | max response [6] [%] | Potency [7] | Potency [8] | max response [9] [%] | max response [10] | activity change % (negative = inhibition) [11] | activation [12] | max response [13] | Potency [14] | max response [15] | max response [16] | Potency [17] | max response [18] | outcome [19] | activation [20]
CCCCOCC(C)OCC(C)O (stereo not given) | inactive | inactive | -19.2 | inactive | inactive | -14.7 | inactive | inactive | -15.5 | -6.81% (inactive) | -10.2% (inactive) | 0.285% (inactive) | -0.312% (inactive) | inactive | 8.96% (inactive) | 0.272% (inactive) | inactive | 2.61% (inactive) | inactive | 
CC1(C)[C@@H](C=C(Cl)Cl)[C@@H]1C(=O)OCc1cccc(Oc2ccccc2)c1 | inactive | inactive | -21.4 | inactive |  |  |  |  | -10.2 | -8.61% (inactive) | 5.01% (inactive) | -0.62% (inactive) | -0.645% (inactive) | inactive | -5.58% (inactive) | -11.2% (inactive) | inactive |  |  | -0.529% (inactive)
OC1CCC(C2CCCCC2)CC1 (stereo not given) | inactive | inactive | -39.9 | inactive | inactive | -2.23 | inactive | inactive | -5.21 | 6.85% (inactive) | 4.98% (inactive) | -1.51% (inactive) | -0.35% (inactive) | inactive | -10.1% (inactive) | -12.9% (inactive) | inactive | -2.53% (inactive) | inactive | 3.92% (inactive)
COC(=O)c1cccc(C(=O)OC)c1 | inactive | inactive | -2.46 | inactive | inactive | -11.8 | inactive | inactive | -14.8 | -0.335% (inactive) | 1.41% (inactive) | 1.87% (inactive) | 0.364% (inactive) | inactive | -6.37% (inactive) | -8.05% (inactive) | inactive | 2.45% (inactive) |  | 2.13% (inactive)
O=c1[nH]c(=O)c2[nH]cnc2[nH]1 | inactive | inactive | -11.9 | inactive | inactive | -13.2 | inactive |  | -4.54 | -1.52% (inactive) | 11.6% (inactive) | 0.87% (inactive) | -2.27% (inactive) | inactive | 0.287% (inactive) | -12.8% (inactive) | inactive | 0.842% (inactive) | inactive | 4.14% (inactive)
C=C(C)C(=O)OCCOC(=O)C(=C)C | inactive | inactive | -2.87 | inactive | inactive | 0.328 | inactive | inactive | -22.3 | -2.81% (inactive) | 17.4% (inactive) | -1.11% (inactive) |  | inactive | -15.5% (inactive) | -1.71% (inactive) | inactive | -5.37% (inactive) | inactive | -1.01% (inactive)
